Screens deposited in PubChem BioAssay by National Center for Advancing Translational Sciences (NCATS).
Only some compounds are listed: those with a hit (about 21% of all), similar ones and a draw of the others.
CHX counter = counter-screen for Shiga toxin inhibitors: cycloheximide protein synthesis inhibition; cell reporter, cycloheximide protein synthesis inhibition counterscreen; AID 2314; 12% of 300,000 active; max response, %; in the data active = max response mostly above about 13%, no sharp cut-off; inactive = mostly below about 14%; note: read at 38.3 µM for the half of the compounds with a filed dose; 0% is about no effect
Shiga inhibitor = Shiga toxin inhibition. inhibition, % at 38.7 µM. AID 2315. 9.2% of 290,000 active. Vero cells, Shiga toxin protein synthesis inhibition reporter; in the data active = inhibition mostly above about 28%, no sharp cut-off; inactive = mostly below about 43%; note: 0% is about no effect
Pf growth 96h = P. falciparum growth inhibition at 96 hour, primary screen for plastid delayed-death inhibitors; Potency, µM (top dose mostly 28.7 µM), for the others: at the highest dose activity change, negative = inhibition, most hits filed as inhibitors; P. falciparum luciferase reporter growth, 96 h; 6.9% of 320,000 active; AID 504834; note: potency is the fitted concentration of half-maximal effect; % is set by controls: 0 for no effect and ±100 for the full control effect
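Plates of compound plus infected erythrocytes (2% hematocrit, 0.05% parasitemia final) incubate 96 hours, 37 C, 5% CO2. Detection reagent added; reduced luminescence from the parasites' luciferase reporter flags inhibition.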
NS1 function inh = blocks influenza NS1 protein function; Potency, µM (highest dose often 46.1 µM), without a hit: at the top dose activity, positive = more growth; 0.4% of 270,000 active; AID 2326; calls by dose curve; note: potency is the fitted concentration of half-maximal effect; actives are rising curves; nearly all actives have a fitted effect of over 50% in size
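Compounds were scored for reversing the slow growth caused by influenza A NS1 in S. cerevisiae, measured by optical density at 600 nm. Assay medium contained 2% galactose at pH 6.0; NS1-free yeast of the same strain were the positive control.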
Pf growth 48h = inhibits P. falciparum growth in the first generation, 48 h. P. falciparum luciferase growth in erythrocytes, 48 h. 5.9% of 310,000 active. Potency, µM (series often up to 28.7 µM), inactives show top-dose activity change, negative = inhibition, hits mostly inhibitors; note: potency is the fitted concentration of half-maximal effect; % is set by controls: 0 for no effect and ±100 for the full control effect
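Growth was read as firefly luciferase luminescence after a 48 h, 37 C, 5% CO2 exposure of compounds to reporter-bearing P. falciparum cultures (0.1% parasitemia, 2% hematocrit final) in Albumax-supplemented RPMI 1640.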
FBPA Giardia inh = inhibitors of Giardia lamblia fructose-1,6-bisphosphate aldolase | A8B2U2 | 0.71% of 290,000 active | purified Giardia FBPA | AID 2451 | Potency, µM (series often up to 59.6 µM), without a hit: top-dose activity, negative = inhibition, most hits filed as inhibitors; note: potency is the fitted concentration of half-maximal effect; % is set by controls: 0 for no effect and ±100 for the full control effect; nearly all actives have a fitted effect of over 55% in size
Target sequence (A8B2U2 whole entry, looked up): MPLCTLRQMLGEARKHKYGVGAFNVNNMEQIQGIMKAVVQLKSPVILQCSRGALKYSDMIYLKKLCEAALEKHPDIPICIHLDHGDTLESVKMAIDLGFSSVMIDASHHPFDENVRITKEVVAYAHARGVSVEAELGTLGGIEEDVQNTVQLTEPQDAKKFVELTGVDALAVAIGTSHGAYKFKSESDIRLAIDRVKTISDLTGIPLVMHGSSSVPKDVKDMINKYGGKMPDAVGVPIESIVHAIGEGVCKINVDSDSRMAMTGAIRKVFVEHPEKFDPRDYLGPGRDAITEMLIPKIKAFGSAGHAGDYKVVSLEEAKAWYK
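Giardia FBPA (40 nM reagent) was preincubated 10 min at RT with compound (up to 57.5 uM final), then substrate plus GAPDH/TPI/NAD/arsenate coupling system with diaphorase/resazurin was added; resorufin fluorescence (525/598 nm) was read after 20 min.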
Starred values were filed as active, the others as inactive; i = inactive; ? = inconclusive; · = no result shown; + = active, no number; [ ] = remark or other dose. Unless noted, calls come from the whole dose curve; as a rule, active = well fitted curve in the direction sought with a large enough effect; inconclusive = small, poorly fitted or top-dose-only effect, or another doubt; inactive = no such curve, though single readings can be large; an effect the other way counts as inactive or inconclusive.

SMILES	CHX counter	Shiga inhibitor	Pf growth 96h	NS1 function inh	Pf growth 48h	FBPA Giardia inh
CN(CC(=O)Nc1ccccc1Cl)C(=O)c1cc(C2CC2)nn1-c1ccccc1	·	·	14%	·	-1%	·
CCSc1ncccc1-c1nc2ccccc2[nH]1	38*	99*	?	-21%	?	-6%
CCn1c(COC(=O)CNC(=O)c2ccccc2F)nc2cc(S(=O)(=O)N(C)C)ccc21	·	·	9%	·	13%	·
COc1ccccc1NC(=O)c1ccc(CSc2ncccn2)cc1	14*	55*	?	-5%	9%	-10%
CC(C)(C)n1nc2c(c1NC(=O)COc1ccc(Cl)cc1)CSC2	-3	-20	4.7µM*	-34%	?	2%
COc1cccc(/C=N/NC(=O)CNC(=O)COc2ccccc2)c1O	11	32	-36%	-8%	?	17%
N#C/C(=C\c1ccc(OCc2ccccc2)cc1)C(=O)Nc1nc2c(s1)CCN(Cc1ccccc1)C2	20*	4	?	-20%	8.3µM*	6%
O=C(CSc1nn(-c2ccccc2)c(=S)s1)Nn1cnnc1	-4	15	11%	-10%	20%	11%
COc1ccc(Nc2cc(C)nc(N)n2)cc1	20*	37*	?	-54%	?	-4%
COc1cc(C(=O)Nc2cccc3cccnc23)cc(OC)c1OC	4	-9	?	-50%	?	-10%
O=[N+]([O-])c1ccc2nc(CCCO)[nH]c2c1	-2	-12	?	0%	1%	-1%
c1ccc(-c2nc(-c3ccccn3)nc(-c3ccccn3)n2)nc1	1	-7	?	-2%	?	?
N#Cc1ccccc1COC(=O)c1ccc(Br)o1	26*	55	55%	-2%	-3%	6%
CCOc1ccc(/C=C/C(=O)C(C(N)=O)=C2SCCS2)cc1	34*	57*	?	-6%	-77%	-2%
COCCC(=O)N1CCC(n2nccc2NC(=O)c2ccccc2C)CC1	1	-4	?	2%	14%	0%
CCOc1ccc(-c2csc(NNC3=NCCCCC3)n2)cc1	16*	40	-14%	·	0%	?
Cc1cc(C)nc(N/N=C/c2ccccc2Cl)n1	59*	94*	96%	1%	124%	-14%
C=C(C)Cn1c(C)cc(C)c(S(=O)(=O)c2ccc(C)cc2)c1=O	-2	-6	-13%	-8%	?	-13%
CCn1cc(C(=O)O)c(=O)c2cc(F)c(N3CCN(S(=O)(=O)c4ccc(NC(C)=O)cc4)CC3)cc21	-7	-10	?	?	6.6µM*	-21%
Cc1ccc(C(=O)Nc2ccc3c(c2)OCO3)o1	31*	68*	119%	-1%	90%	-23%
NS(=O)(=O)c1cc2c(cc1Cl)N[C@@H]([C@@H]1C[C@@H]3C=C[C@H]1C3)NS2(=O)=O	·	·	·	·	·	-6%
N=c1n(CCCOc2ccc(Br)cc2)c2ccccc2n1CC(N)=O	-3	-7	9.3µM*	0%	13µM*	4%
CC(=O)O[C@H]1Cc2ccccc2N(C(N)=O)c2ccccc21	-7	-15	·	·	·	1%
CC(C)(O)C#Cc1ccc(CN2CCN(Cc3ccccc3)C(CCO)C2)s1 (configuration not stated)	6	-7	?	9%	?	-2%
CC(C)(C)S(=O)(=O)c1cnc(-c2ccc(Cl)cc2)nc1N	22*	47*	0%	-4%	49%	3%
SMILES	CHX counter	Shiga inhibitor	Pf growth 96h	NS1 function inh	Pf growth 48h	FBPA Giardia inh
OCCC1CN(Cc2cnc(-c3ccc(Cl)cc3)nc2)CCN1C1CCCC1 (configuration not stated)	1	11	?	5%	?	1%
Cc1ccc(-n2nnc(-c3cnc4ccccc4c3)n2)cc1	57*	69	239%	-4%	126%	4%
COC(=O)c1nn(-c2ccc3c(c2)OCO3)cc1O	33*	61	i	-29%	127%	·
CN(Cc1cccc(Cl)c1Cl)CC(O)COc1ccccc1 (configuration not stated)	-5	-2	-2%	-5%	-6%	?
CN(CC(=O)Nc1ccccc1Br)C(=O)COc1cccc2c1OC(C)(C)C2	·	·	-2%	·	-18%	·
CCOC(=O)c1ccc(NC(=O)Nc2ncccc2C)cc1	8	-2	-1%	7%	35%	4%
COc1cc(-c2nc3ccc(N4CCN(C)CC4)cc3[nH]2)cc(OC)c1OC	26	48	3.7µM*	·	9.3µM*	?
COc1ccc(N=C(C)C2=C(O)CSC2=O)cc1	40*	45	2%	-4%	·	-20%
O=S(=O)(NCc1cccs1)c1ccc(Cl)s1	0	-8	7.4µM*	-16%	2%	10%
CCN(CC#CCC(O)(c1ccccc1)c1ccccc1)C(C)C	-2	-3	?	-6%	8.3µM*	-3%
O=C(NNC(=S)Nc1ccc(OC(F)F)cc1)c1cc2c(s1)CCCC2	14*	10	34%	-6%	16%	16%
O=C(N/N=C/c1cc2c3c(c1O)CCCN3CCC2)c1ccccc1O	16	18	2.6µM*	25%	3.3µM*	?
CC(=O)NC1=NN(C(C)=O)C(C)(c2ccc3ccccc3c2)S1 (configuration not stated)	-3	-6	69%	9%	2.9µM*	0%
COc1ccc(CNC(=O)C2CCN(S(=O)(=O)c3c(C)noc3/C=C/N(C)C)CC2)cc1	-2	-2	?	?	-26%	·
CC(=O)c1cccc(NC(=O)C(C)OC(=O)CN2C(=O)NC(C)(C)C2=O)c1 (configuration not stated)	·	·	-14%	·	6%	·
CN(C)Cc1ccccc1-c1nccc(NC2CC2)n1	·	·	·	·	·	-1%
Cc1oncc1C(=O)Nc1cccc(C#N)c1	-2	-33	16%	4%	22%	·
c1csc(-c2noc(COc3ccc4c(c3)CCCC4)n2)c1	41*	89*	?	-6%	77%	-29%
CSc1c(SCc2ccccc2)cnn(-c2ccccc2)c1=O	2	-12	-11%	-5%	-22%	-1%
CCN(CC)S(=O)(=O)c1ccc2oc(Nc3ccc(OC)cc3OC)nc2c1	-2	17	10µM*	7%	?	-23%
CN1CCN(c2nc(Nc3ccc(F)cc3)nc(Nc3ccc(F)cc3)n2)CC1	-9	-8	6%	1%	-3%[0.00184 µM]	-3%
Cn1c(=O)n(C)c2cc(NC(=O)c3ccc(F)cc3)c(Br)cc21	0	-10	2.9µM*	-3%	?	0%
CCOC(=O)c1c(NC(=O)c2ccc(S(=O)(=O)N3CCOCC3)cc2)sc2c1CCN(C(C)C)C2	1	-2	4%	14%	?	·
CCc1cccc(CC)c1NC(=O)CN1CCN(S(=O)(=O)c2ccccc2)CC1	-1	2	0%	-9%	?	2%
C/C(=N\NC(=O)c1ccc(O)cc1)c1ccc2c(c1)OCCO2	·	·	?	·	-11%	·
